Sampled rows, rich in hits. Any-hit rate of the full collection: about 4.1%.
TRPM1 prom inh: inhibitors of MITF-dependent TRPM1 promoter reporter, primary screen, cell-based, SK-MEL-5, single point, luciferase | actives 0.83% (n = 330,000) | AID 488899, 2010 | SK-MEL-5 TRPM1 promoter luciferase, 24 h | inhibition, % at 12.5 µM;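 active = mean inhibition across replicates of 60% or more, whatever share of single replicates reaches that level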
TWEAK-Fn14 inh: inhibitors of TWEAK-Fn14 signaling, primary screen, luciferase reporter cells, uHTS | inhibition, % at 10 µM | actives 2% (n = 360,000) | TWEAK-stimulated Fn14 reporter cells, luciferase luminescence, 8 h | AID 1159606, 2016; in the data active = inhibition above about 50%
EBV LMP1 NFkB: EBV LMP1-driven NF-kappaB luciferase reporter inhibitors, primary screen, cell-based, luminescence, single point; inhibition, % at 12.5 µM; actives 0.69% (n = 350,000); LMP1-induced NF-kappaB luciferase reporter cells; in the data active = inhibition above about 41%;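 also: 0% = neutral control wells and 100% = reference inhibitor control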
Shn3 inh set2: reduction of Shn3 3'UTR firefly luciferase signal, primary screen, Schnurri-3 inhibitor project, cell-based, Clone20 osteoblasts, set 2; AID 588674, 2011; actives 0.52% (n = 360,000); inhibition, % at 12.5 µM; Clone20 osteoblast Shn3 3'UTR firefly luciferase, 24 h;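 active = mean inhibition of at least 75% with every replicate also reaching 75%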;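 also: 0% = median of neutral control wells and 100% = pilot-screen positive control compound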
TROY signal inh: inhibitors of TROY-driven NF-kB signaling, primary screen, Q293 LMP1-TROYcd cells, NF-kB luciferase, uHTS; Q293 LMP1-TROYcd NF-kB luciferase reporter, 4 h; inhibition, % at 10 µM; actives 0.98% (n = 360,000); AID 1347056, 2019;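 active = compounds whose plate-normalised and pattern-corrected inhibition of the luciferase reporter signal at the single screening dose is 50% or more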
Peg3 promoter: Peg3 promoter-driven luciferase inhibitors, primary screen, cell-based, HeLa, luciferase luminescence; HeLa PEG-Prom luciferase reporter, overnight; inhibition, % at 20 µM; actives 1.7% (n = 360,000);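 active = inhibition of at least 50% at 20 µM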
* = called active by the depositor; / = no result shown.

SMILES	TRPM1 prom inh	TWEAK-Fn14 inh	EBV LMP1 NFkB	Shn3 inh set2	TROY signal inh	Peg3 promoter
CC(C)(C)c1ccc(CC(=O)N2CCC2(C)C(=O)Nc2cccc3c2CCCC3)cc1 (stereo unspecified)	/	-1	/	3	-13	27
O=C(c1ccccc1)N1CCSc2sccc2C1=O	50	-4	72*	27	-40	27
CCOc1ccc(-c2cc(C(=O)Nc3ccc(C)c(NS(C)(=O)=O)c3)[nH]n2)c(C)c1	/	52*	/	7	39	-4
CCCC(=O)NC(c1cccs1)c1cc([N+](=O)[O-])c2cccnc2c1O (stereo unspecified)	5	11	2	21	0	54*
O=c1[nH][nH]c(C(F)(F)F)c1C=Nc1ccccc1Cl	-3	-3	7	10	7	-3
CCc1nn(C(C)C(=O)NC2CCCCCC2)c(=O)c2cc3occc3n12 (stereo unspecified)	-4	-12	-2	-8	-13	10
O=C(CN1C2CCCC1CC(NC(=O)c1ccccc1)C2)Nc1ccccc1 (stereo unspecified)	-17	7	7	20	-6	9
COc1ccc(NC(=S)N/C(=N/CS(=O)(=O)c2ccccc2)c2ccccc2)cc1	-26	52*	-6	-9	-19	-198
c1ccc(C(CN2CCOCC2)c2ccccc2)cc1	1	1	5	10	5	9
CC(C)NC(=O)Cn1c(=O)n(CC(=O)N2CCCCC2)c(=O)c2sccc21	8	12	1	-17	11	11
O=C(Nc1cccc(Cl)c1)C1C2CCC3C(CCC21)C3(Cl)Cl (stereo unspecified)	-19	62*	12	22	44	-1
CC(Oc1ccc(Cl)cc1Cl)C(=O)N(Cc1ccco1)C1CCS(=O)(=O)C1 (stereo unspecified)	10	83*	-1	2	/	8
COc1cccc(/C=N/NC(=O)c2cnn(-c3ccccc3)c2N)c1	-52	-35	-18	-45	-44	-151
Cc1ccc(/C=C2\SC(=S)N(CCC(=O)N3CCCCC3)C2=O)cc1	5	-18	2	-17	10	20
CC(C)(C)c1nc(NCCN2CCOCC2)c2nnn(Cc3ccccc3Cl)c2n1	22	10	8	84*	27	21
Cc1onc(C(=O)N2CCC(C(N)=O)CC2)c1-c1ccccc1Cl	-5	87*	7	4	1	5
CCOc1ccc(NC(=O)Nc2ccc3c(c2)N(C)C(=O)CS3)cc1	-11	25	4	10	21	3
CC(=O)Nc1c(C)cc(S(C)(=O)=O)cc1C	1	4	-1	-8	11	1
C[C@@H]1CN([C@@H](C)CO)C(=O)c2cc(C#Cc3cccc(F)c3)cnc2O[C@@H]1CN(C)CC1CCOCC1	/	-7	-5	-5	-17	-10
COc1ccc(NC(=O)[C@H](C)NC(=O)C2CCN(S(=O)(=O)c3ccc(OC)cc3)CC2)cc1	1	0	0	-7	-2	-2
COc1cc(CCc2ccccc2)c(C(=O)O)c(O)c1C/C=C(/C)CCC=C(C)C	-4	44	7	1	42	57*
O=C1C(C=NCc2ccco2)=C(O)c2ccccc21	-15	38	-22	-35	59*	-253
CC(C)C[C@H](NC(=O)N1CC(=O)Nc2ccccc21)C(=O)N1CCC(C(=O)O)CC1	-5	6	-2	-33	8	-5
Cc1nc2ccccc2nc1SCC(=O)c1ccccc1	19	60*	-1	9	43	-2
O=P(O)(OCc1ccccc1)OCc1ccccc1	-2	-1	-8	-2	-9	2
SMILES	TRPM1 prom inh	TWEAK-Fn14 inh	EBV LMP1 NFkB	Shn3 inh set2	TROY signal inh	Peg3 promoter
Cc1ccsc1C(=O)OCC(=O)c1cc(C)n(C)c1C	58	84*	51*	32	12	38
CCC(CC)C(=O)N(C)c1c(C)nc2c(OCc3cccc(Cl)c3)cccn12	/	13	/	14	8	12
CC(CC(=O)N1CCN(c2cccc(Cl)c2)CC1)S(=O)(=O)c1ccc2c(c1)NC(=O)CO2 (stereo unspecified)	25	59*	22	89*	47	16
O=C(CSc1nnc(CNC(=O)c2cccs2)o1)NCC1CCCO1 (stereo unspecified)	-3	-10	-7	-13	2	7
O=C(Nc1nc2ccccc2[nH]1)c1ccc(F)cc1	-8	69*	30	-9	10	-51
O=C(c1ccc(Cl)cc1)C(CN1CCCC1)c1ccccc1 (stereo unspecified)	77*	58*	46*	-1	-15	76*
O=c1[nH]c(=O)n([C@H]2C[C@H](O)[C@@H](CO)O2)cc1C(F)(F)F	13	-22	46*	30	7	22
Cn1nnc2cc(C(=O)NC3CCCCC3)ccc21	-13	-19	59*	-20	-34	-43
CC(=O)N(C1=C(Cl)C(=O)c2ccccc2C1=O)C1CCCCC1	86*	15	24	7	21	105*
O=C(O)c1ccc(N/N=C/c2cc3cc4c(cc3nc2Cl)OCCO4)cc1	-7	30	42*	-29	-16	-62
Cc1ccc(-n2nc3c(N4CCC(C(=O)NCc5ccccc5C)CC4)nnc(C)c3c2C)cc1	94*	-16	2	32	12	89*
COC(=O)c1cc(Cn2nc(C(=O)O)c3ccccc3c2=O)oc1C	-2	-13	-12	20	-2	3
Fc1ccccc1-c1csc(=Nc2cccnc2)n1CC1CCCO1 (stereo unspecified)	5	17	-3	-35	-8	-4
Cc1cc(C(=O)NNC(=O)CCCCC(=O)NNC(=O)c2cc(C)[nH]n2)n[nH]1	-3	2	1	-9	-11	-2
CC(C)/C=C(/C(=O)c1ccc(Cl)cc1Cl)n1cncn1	33	61*	20	20	1	3
CC(=O)[C@@]1(O)C(C)CC2C3C=C(C)C4=Cc5c(cnn5-c5ccccc5)C[C@]4(C)C3C(O)C[C@@]21C (stereo partly specified)	1	-35	-185	55	53*	64*
CC(=O)Nc1cccc(OCC(=O)NC(C)c2ccc3ccccc3c2)c1 (stereo unspecified)	3	43	-1	8	14	14
